# Data: PMC4336329 (PLoS ONE, 2015)
# The whole screen tested about 310,000 compounds, of which about 14,000 (4.5%) showed an effect of 50% or more. Effects have a minus sign here. The sample holds strong results, similar compounds and a random draw of the others, so the mix is not that of the screen.
# Molecular target: human ether-à-go-go-related gene (hERG) potassium channel (human, UniProt Q12809)
# Test: primary screen, population patch clamp on CHO cells stably expressing hERG; higher = less effect of the substance
# 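Also: peak tail current of the secondary pulse compared with the same well before compound.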
# Sequence of human ether-à-go-go-related gene (hERG) potassium channel (Q12809 whole entry, looked up): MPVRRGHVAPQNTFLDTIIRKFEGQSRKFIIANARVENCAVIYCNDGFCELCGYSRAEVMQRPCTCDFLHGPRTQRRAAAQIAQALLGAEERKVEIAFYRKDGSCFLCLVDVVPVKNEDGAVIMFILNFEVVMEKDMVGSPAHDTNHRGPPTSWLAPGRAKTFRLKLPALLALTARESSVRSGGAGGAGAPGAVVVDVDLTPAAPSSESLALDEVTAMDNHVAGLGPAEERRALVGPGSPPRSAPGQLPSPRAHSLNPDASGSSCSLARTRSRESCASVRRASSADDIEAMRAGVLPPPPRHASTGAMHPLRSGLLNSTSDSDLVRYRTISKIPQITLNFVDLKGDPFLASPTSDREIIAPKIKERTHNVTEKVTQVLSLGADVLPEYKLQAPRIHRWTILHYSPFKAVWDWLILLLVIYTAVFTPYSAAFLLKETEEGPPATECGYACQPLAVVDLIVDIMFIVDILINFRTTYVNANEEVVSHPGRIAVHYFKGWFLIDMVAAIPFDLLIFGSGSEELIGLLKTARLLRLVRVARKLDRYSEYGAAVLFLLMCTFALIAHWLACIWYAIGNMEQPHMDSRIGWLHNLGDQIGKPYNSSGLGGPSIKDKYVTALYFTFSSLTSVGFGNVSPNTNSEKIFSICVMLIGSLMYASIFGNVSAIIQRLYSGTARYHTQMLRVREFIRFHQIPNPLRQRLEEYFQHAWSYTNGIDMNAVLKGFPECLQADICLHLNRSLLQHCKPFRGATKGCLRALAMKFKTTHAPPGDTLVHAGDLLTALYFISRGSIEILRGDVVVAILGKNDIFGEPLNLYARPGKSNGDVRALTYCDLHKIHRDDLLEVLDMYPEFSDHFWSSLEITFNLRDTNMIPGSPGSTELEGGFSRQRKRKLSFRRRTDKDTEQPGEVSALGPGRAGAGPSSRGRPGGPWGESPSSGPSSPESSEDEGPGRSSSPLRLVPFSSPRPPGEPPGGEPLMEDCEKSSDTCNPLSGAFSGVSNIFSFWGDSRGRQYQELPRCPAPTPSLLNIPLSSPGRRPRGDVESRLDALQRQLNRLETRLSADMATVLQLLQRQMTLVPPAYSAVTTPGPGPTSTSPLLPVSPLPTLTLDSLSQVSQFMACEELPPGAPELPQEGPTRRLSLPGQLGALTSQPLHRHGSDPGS
row,SMILES,"hERG current change (%, negative = inhibition) at 10uM"
1,CCOC(=O)/C(C#N)=C/c1cccc([N+](=O)[O-])c1,25%
2,Cn1c(SCC(=O)NNC(=O)c2ccccc2O)nnc1-c1ccccc1,18%
3,O=C(C[n+]1cccc(CO)c1)Nc1nc2ccccc2s1.[Cl-],-9.18%
4,CCOC(=O)C1=CC[C@H]2c3c(c4ccccc4n3C)C(=O)C1N2S(=O)(=O)c1ccc(C)cc1,-4.05%
5,CN(Cc1ccccc1)S(=O)(=O)c1ccc(OCC(=O)N2CCC(C(N)=O)CC2)cc1,-2.99%
6,CCc1nnc(NC(=O)CCN2C(=O)c3ccccc3S2(=O)=O)s1,17.3%
7,NC(=O)c1c(NC(=O)C2c3ccccc3Oc3ccccc32)sc2c1CCCCC2,6.4%
8,O=C(C1=NN[C@@H]2C(=O)N(c3cccc(F)c3)C(=O)[C@H]12)C(c1ccccc1)c1ccccc1,-19.2%
9,Cc1cc(NC(=O)CN2CCN(C/C=C/c3ccccc3)CC2)c([N+](=O)[O-])cc1C,-12%
10,Cc1ccc(CNC(=O)C2CCN(c3nn4c(=O)cc(C)nc4s3)CC2)cc1,-41.9%
11,COc1ccc(OC)c(CN2CCN(CC(=O)Nc3ccccc3C(=O)NC3CC3)CC2)c1,-82.5%
12,CCCNC(=O)NC(=O)CSc1nnc(-c2ccncc2)n1CC,11.6%
13,CN(CC(=O)Nc1ccc(F)c(F)c1F)C(=O)c1ccc(-n2cncn2)cc1,-63.8%
14,Cc1ccccc1CS(=O)(=O)CCC(=O)NCCN1CCN(c2cccc(Cl)c2)CC1,-42.5%
15,CC(C)NC(=O)CCCc1cn(C)c2ccccc12,18.1%
16,CCN1CCN(c2ccc(N3CCN(S(=O)(=O)c4ccc(C)c([N+](=O)[O-])c4)CC3)nn2)CC1,-56.6%
17,CN(C)C(=O)NC(O)C(Cl)Cl (centres unmarked),-2%
18,Cc1ccc(C)c(NC(=O)C2C3CCCC2C3c2ccccc2)c1 (centres unmarked),6.75%
19,Cn1c(=O)c2c(nc(NCc3ccco3)n2CC(O)CO)n(C)c1=O (centres unmarked),22.1%
20,O=C1CCCN1CCCNc1ncnc2c1[nH]c1ccc(Cl)cc12,-29.4%
21,O=C(OCC(=O)N1CCN(C(=O)c2ccco2)CC1)c1cc(-c2ccccc2)nc2ccccc12,-60.3%
22,CC(=O)N1CCN(C(=O)CNC(=O)c2ccc(Br)o2)CC1,22.2%

row,SMILES,"hERG current change (%, negative = inhibition) at 10uM"
1,Cc1sc2ncnc(NCCCO)c2c1C,5.08%
2,CCOC(=O)c1c(-c2cccs2)csc1NC(C)=O,-1.29%
3,CCOc1ccc(Nc2cc(=O)oc3ccccc23)cc1,7.78%
4,Cc1ccc(NC(=O)CN(C)Cc2ccc(F)cc2)c([N+](=O)[O-])c1,-17.8%
5,Cc1ccc(S(=O)(=O)N2CCN(C(=O)COC(=O)c3ccccc3Cl)CC2)c(C)c1,-12.5%
6,Cc1ccc(SCC(=O)NC(C)(C)C)cc1,-8.22%
7,CCn1cnc2cc(NCc3ccc(Cl)cc3)ccc21,-68%
8,CCN1CCc2c(sc(N)c2C#N)C1,5.55%
9,O=C(c1ccc(CS(=O)c2ccccc2Cl)o1)N1CCCCCC1 (centres unmarked),14.5%
10,Clc1ccc2[nH]c3c(NCCCN4CCOCC4)ncnc3c2c1,-69.9%
11,C=CCn1c(SCC(N)=O)nc2nc3c(cc2c1=O)COC(C)(C)C3,4.77%
12,COc1cc(N2C(=O)CC(=O)NC2=O)cc(OC)c1OC,17.1%
13,CCn1cc(S(=O)(=O)CC(=O)Nc2ccc3c(c2)OCCO3)c2ccccc21,-13.1%
14,Cc1ccc(NC(=O)Cn2ccsc2=N)cc1S(=O)(=O)N(C)C.Cl,-13.4%
15,Cc1ccc(OCCCCn2ccnc2)c([N+](=O)[O-])c1,-51.5%
16,CCCc1[nH]n(-c2ccc([N+](=O)[O-])cc2)c(=O)c1C=NCCc1c[nH]c2ccccc12,8.42%
17,CCCCNC(=O)CSc1nc2ccc(N3CCOCC3)cc2c(=O)n1CCc1ccccc1,-19.3%
18,COC(=O)n1ccc(C(=O)Nc2ccccc2F)n1,-8.09%
19,O=C(N/N=C/c1cccnc1)c1ccccc1OCc1ccc(Cl)cc1,-38.4%
20,O=C(Nc1ccccc1C(F)(F)F)N1CCN(c2ccccn2)CC1,9.98%
21,Cc1cccc(C)c1NC(=O)CN1CCN(CC(=O)c2cc(C)n(C3CC3)c2C)CC1,-12.4%
22,CCOC(=O)c1c(NC(=O)CCCN2CCOCC2)sc2c1CC(C)(C)OC2,-9.14%

row,SMILES,"hERG current change (%, negative = inhibition) at 10uM"
1,Cc1ccc(N2C(=O)C(CC(=O)Nc3cccc(F)c3)N(C3CC3)C2=O)cc1 (centres unmarked),-7.13%
2,O=C(Nc1ccc(Cl)cc1)c1cc2c(cc1O)[nH]c1ccccc12,21%
3,Cl.FC(F)(F)c1ccc2c(c1)N(CCCN1CCN(CCCl)CC1)c1ccccc1S2,-8.34%
4,Cl.O=C(CCN1CCCCCC1)Nc1ccc(F)cc1,-42.8%
5,O=C(NCCCN1CCN(c2ccc(F)cc2)CC1)Nc1ccc([N+](=O)[O-])cc1,-73.9%
6,Cc1ccc(C(=O)N/C(=C/c2cccs2)C(=O)NCc2ccco2)cc1,-15.8%
7,Cc1sc2nc(C(C)C)nc(SCC(=O)N3CCOCC3)c2c1C,-0.958%
8,CCCOc1ccc2oc(=O)c3c(c2c1)CCCN3C(=O)CN1CCN(C(=O)c2ccco2)CC1,-65.3%
9,O=C(c1cnccn1)N1CCN(C/C=C/c2ccccc2)CC1,-16.6%
10,O=C(CNC(=O)c1ccc(Br)cc1)NCCc1nc2ccccc2[nH]1,-6.76%
11,CCOC(=O)C1CCN(CCC(=O)Nc2cccc(Cl)c2)CC1,-67.1%
12,CCC(C)(C)NC(=O)CN(Cc1ccc(OC)cc1)C(=O)CCC(=O)Nc1nccs1,-4.32%
13,Cc1ccc(-c2nc(CSc3nc4ccccc4c(=O)n3C)cs2)cc1,9.52%
14,CCCCCn1c(=O)c(C(=O)NCc2ccncc2)c(O)c2ccccc21,-53.7%
15,Cn1ccnc1/C(=N\NC(=O)c1ccccc1)c1cccc([N+](=O)[O-])c1,-68.6%
16,Cc1ccc(CNC(=O)CCn2nc(-c3ccc(Cl)cc3)ccc2=O)cc1,-35.3%
17,CCC(=O)NC(=S)NNC(=O)COc1ccc(Br)cc1,14.4%
18,CCN1C(=O)CC(N2CCN(c3ccc(OC)cc3)CC2)C1=O (centres unmarked),-9.88%
19,COc1ccc(-c2c[n+]3c(n2-c2ccccc2)SCC3)cc1.[Br-],-45.7%
20,CC1CCc2sc(C(=O)Nc3ccc(N4CCOCC4)cc3)cc2C1 (centres unmarked),11.6%
21,COc1ccc(/C=C/C(=O)Nc2nc(C)c(C(=O)N(C)C)s2)cc1,3.15%
22,O=C(NNC(=S)Nc1ccccc1)c1cccc(S(=O)(=O)N2CCOCC2)c1,15.3%

row,SMILES,"hERG current change (%, negative = inhibition) at 10uM"
1,O=C(CN1CCN(c2ccc(F)cc2)CC1)N(C1CCCC1)C1CCS(=O)(=O)C1 (centres unmarked),-40.4%
2,O=C(NCc1ccc(Cl)cc1)C1CCC(CNc2c(N3CCOCC3)c(=O)c2=O)CC1 (centres unmarked),14.9%
3,COC(=O)Cc1c(CSc2ccccc2)oc2ccc(O)c(CN(C)C)c12,-47.8%
4,COCCCNCCCOc1ccc(Cl)cc1C(C)(C)C,-57.5%
5,CC(C)CCN1CCN(Cc2ccc(Oc3ncccn3)cc2)CC1CCO (centres unmarked),-9.21%
6,COc1ccc(C(=O)Nc2ccc(SC(F)F)cc2)cc1,-2.14%
7,C=C(C)c1cccc(C(C)(C)NC(=O)NC2CCN(Cc3ccccc3)CC2)c1.Cl,-55.5%
8,O=C1CCc2cc(S(=O)(=O)N3CCCC3C(=O)NC3CCCCCCC3)ccc2N1 (centres unmarked),-50.3%
9,COc1cc2c(cc1OC)CN(C(=O)/C=C/c1ccc([N+](=O)[O-])cc1)CC2,-55.1%
10,COc1ccc(CN(C)CC(O)COC(c2ccccc2)c2ccccc2)c(OC)c1OC (centres unmarked),-76.7%
11,C=CCn1cc(C(=O)NCCCOC)c(=O)c2cc(S(=O)(=O)N3CCC(C)CC3)ccc21,-32.9%
12,Cc1nc2cc(NC(=O)CS(=O)(=O)c3ccc(F)cc3)ccc2s1,-55.8%
13,Cc1ccc(NC(=O)c2cc(S(=O)(=O)N3CCCCC3)ccc2N2CCOCC2)cc1F,-13.9%
14,Cc1ccc(N(CCC#N)C(=O)CSc2nnc3ccccn23)cc1,-8.44%
15,C=C(C)CN(CC)Cc1c(C(=O)N(C)CCCC)nc2ccccn12,-20.7%
16,CC(C)c1nnc(NC(=O)C2CCCN2C(=O)Nc2cccc(Cl)c2)s1 (centres unmarked),-18%
17,Cc1cccc(N=Nc2ccc(O)c3ncccc23)c1,-8.51%
18,N/C(=N\O)c1ccc([N+](=O)[O-])s1,11%
19,COc1ccc(CN(C)CC(O)COc2ccc(C(=O)c3ccccc3)cc2)c(OC)c1OC (centres unmarked),-63.7%
20,CCOC(=O)c1ccc(NC(=O)C2CC2)cc1,-18.4%
